Source: PubChem BioAssay AID488857 (Sanford-Burnham Center for Chemical Genomics, 2010)
Among all 1,400 compounds or so, about 560 (40%) were called active.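 The calls were made as follows: active = mean inhibition over duplicate tests at 10 µM above 50%; inactive = the rest.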 So high a share suggests a set chosen from earlier hits. The list shows a part of the results.

Test: ASC/caspase-1 reporter retest in S. cerevisiae at one dose, specificity check for NALP1 project (AID 488857)
Details: S. cerevisiae ASC/Caspase-1, beta-galactosidase luminescence, 24 h; at 10 µM; hits give high values

Row | SMILES | inhibition
1 | COc1ccc(CCn2c(C(C)C)nc3c(c(=O)c4ccccc4n3C)c2=O)cc1 | 28% (inactive)
2 | c1ccc(-c2nc3cc4ccccc4cc3[nH]2)nc1 | 84.5% (active)
3 | CCCc1ccc(-c2c(C)sc(N)c2C#N)cc1 | 51.2% (active)
4 | CCOC(=O)C(=CNNc1ccsc1C(=O)OC)C(=O)OCC | 41% (inactive)
5 | CN(c1ccccc1)c1ccc(/C=C/[N+](=O)[O-])cc1 | 96.7% (active)
6 | C=CCNCCOc1ccc(C(C)(C)c2ccccc2)cc1 | 56.8% (active)
7 | CC1CCN(CCOc2cccc(Br)c2)CC1 | 43.1% (inactive)
8 | CCCOc1ccccc1NC(=O)/C=C/C(N)=O | 58% (active)
9 | O=C(COC(=O)c1ccc(-c2ccc([N+](=O)[O-])cc2)o1)NC(=O)NC1CCCCC1 | 46.6% (inactive)
10 | O=C1c2ccccc2C(O)N1c1cccnc1 (stereo not drawn) | 23.4% (inactive)
11 | COc1ccc(Cc2ccc(OC)c(N)c2)cc1N | 53.1% (active)
12 | COc1ccc(CNc2cccc(F)c2)cc1Br | 72.2% (active)
13 | COC(=O)c1cccc(NC(=O)/C=C/c2ccc3c(c2)OCO3)c1 | 77.6% (active)
14 | CN1CCN(C2=C(Cl)C(=O)C(c3cnc(N4CCCCC4)s3)=C(Cl)C2=O)CC1 | 41.3% (inactive)
15 | O=P(CCCCCCCCCP(=O)(c1ccccc1)c1ccccc1)(c1ccccc1)c1ccccc1 | 47.2% (inactive)
16 | CCCSc1nnc(C(C)C)n1N | 26.2% (inactive)
17 | C=CCNC(=O)/C(C#N)=C/c1c(C)nn(-c2ccccc2)c1Cl | 69.8% (active)
18 | COc1cccc(N2CCN(C3CCCC(C)C3)CC2)c1 (stereo not drawn) | 38% (inactive)
19 | CCN(CCO)Cc1csc2ccc(Br)cc12 | 55.5% (active)
20 | COc1ccccc1NC(=O)c1ccc(C)s1 | 50.4% (active)
21 | CCC(Cc1ccccc1)NC(=O)C1CCN(S(=O)(=O)c2c(C)noc2C)CC1 (stereo not drawn) | 28.6% (inactive)
22 | CC(C)NC(=O)CCCOc1ccc(Cl)cc1Cl | 48.5% (inactive)
23 | Cc1cc(Nc2ccccc2)nn1C(=O)c1ccccc1 | 58% (active)
24 | CCOc1ccccc1NC(=O)/C=C/C(N)=O | 59.4% (active)
25 | Cc1noc(C)c1S(=O)(=O)N1CCC(C(=O)N2CCC(N3CCCCC3)CC2)CC1 | 23.3% (inactive)
26 | O=C(O)C1CCN(C(=O)c2csc(-c3ccc4c(c3)CCO4)n2)CC1 | 38.6% (inactive)

Row | SMILES | inhibition
27 | CC(C)OC(=O)COc1ccc(-c2ccccc2)cc1 | 47.1% (inactive)
28 | Cc1ccc(S(=O)(=O)N(C(=O)c2ccncc2)c2ccc(OC(=O)c3ccncc3)c3ccccc23)cc1 | 26.1% (inactive)
29 | c1cc2c3c(cccc3c1)NC1(CCCCCC1)N2 | 19.9% (inactive)
30 | COc1cccc(-c2nn(C)c3sc(C(=O)N4CCOCC4)cc23)c1 | 51.4% (active)
31 | CN(C)CCNC=C(C(=O)Nc1ccc(Cl)cc1Cl)C(=O)Nc1ccc(Cl)cc1Cl | 36% (inactive)
32 | CC(C)(C)C1=CC(=O)C(=O)C(C(C)(C)C)=C1 | 12.5% (inactive)
33 | COc1ccc(S(=O)(=O)N(CC(=O)N2CCOCC2)Cc2ccccc2)cc1C | 40.5% (inactive)
34 | CCCCCCOc1ccc(/C(C)=N/NC2=NCCN2)cc1 | 80.3% (active)
35 | COc1cccc(CN2CCC(C(=O)N3CCN(c4ccccc4F)CC3)CC2)c1OC | 32.3% (inactive)
36 | CCOC(=O)n1c(=O)n(Cc2ccccc2)c2ccccc21 | 47.1% (inactive)
37 | CC(C)NC(=O)CSc1nc(-c2ccccc2)cs1 | 52% (active)
38 | Cc1nc2cc(-c3ccc(Cl)cc3)nn2c(C)c1CCC(=O)NC(C)c1ccc2c(c1)OCCO2 (stereo not drawn) | 49% (inactive)
39 | CN1CCN(S(=O)(=O)c2ccc(Br)c3nsnc23)CC1 | 45.2% (inactive)
40 | CCCCNCCOCCOc1ccccc1-c1ccccc1 | 55.2% (active)
41 | O=c1c2c(C(F)(F)F)cc(C(F)(F)F)nc2[nH]n1-c1ccccc1 | 33% (inactive)
42 | O=C(NC1CCCC1)C(c1ccccn1)N(C(=O)c1csnn1)C1CC1 (stereo not drawn) | 32.6% (inactive)
43 | Cc1ccc(NC(=O)CN(C)C(=O)COc2cccc3cccnc23)cc1 | 21.4% (inactive)
44 | Cc1ccc(NC(=O)Cn2cccc2)c(C)c1 | 28.5% (inactive)
45 | N/C(Cc1cccs1)=N\OC(=O)COc1ccccc1Cl | 59.1% (active)
46 | Cc1cc(C(=O)COC(=O)c2ccc[nH]c2=O)c(C)n1-c1ccc(F)cc1 | 52.3% (active)
47 | CCOc1ccc(C(=O)C(CN2CCOCC2)c2ccccc2)cc1 (stereo not drawn) | 52.9% (active)
48 | CCOC(=O)C(C(=O)OCC)C(C(=O)OCC)N1CCOCC1 (stereo not drawn) | 53.2% (active)
49 | CCOC(=O)c1c(/N=C/c2cc(OC)cc([N+](=O)[O-])c2O)sc(C)c1C | 65.7% (active)
50 | Cc1cc(Cl)c(OCCCn2ccnc2)c(Br)c1 | 64.8% (active)
51 | CCOC(=O)c1ccc(NC(=O)CC2Sc3ncnn3C2=O)cc1 (stereo not drawn) | 64.7% (active)
52 | CCN(CC)CCN1C(=O)c2ccccc2NC1c1ccc(N(C)C)cc1 (stereo not drawn) | 31.9% (inactive)

Row | SMILES | inhibition
53 | C/C(=N\Nc1nc2c(s1)CCCC2)c1ccccc1 | 37.2% (inactive)
54 | Cc1noc2ncc(C(=O)c3cc(F)ccc3O)cc12 | 27.6% (inactive)
55 | CC1CCCN(CCCOc2ccc(Cl)cc2Br)C1 (stereo not drawn) | 64.8% (active)
56 | COC1=C(Nc2ccc(O)cc2)C(=O)c2ccccc2C1=O | 40.2% (inactive)
57 | COc1ccc(N2CCN(CC(=O)NC(=O)NCc3ccco3)CC2)cc1 | 33.3% (inactive)
58 | CC1=CC(=O)C=C(C)C1=NOS(=O)(=O)c1ccccc1 | 69.7% (active)
59 | O=C(CSC1=NS(=O)(=O)c2ccccc21)Nc1ccccc1 | 43.5% (inactive)
60 | Cc1ccc(C(=O)c2no[n+]([O-])c2C(=O)c2ccc(C)cc2)cc1 | 77.2% (active)
61 | COC(=O)N/N=C(\C)c1ccc2ccccc2c1OC(F)F | 62.3% (active)
62 | Nc1ccc(C(=O)Nc2nc3ccccc3s2)cc1 | 75.4% (active)
63 | COc1ccc(C(=O)NCc2ccccc2)cc1S(=O)(=O)N1CCCc2ccccc21 | 39% (inactive)
64 | Cc1ccc2c(Cl)c(C)c(N3CCCCC3)nc2n1 | 74.8% (active)
65 | Clc1cccc(OCCN2CCN(CCOc3cccc(Cl)c3)CC2)c1 | 65.6% (active)
66 | O=C(C[n+]1ccc(C(=O)N/N=C/c2ccc(OCc3ccccc3)cc2)cc1)c1ccccc1 | 54.6% (active)
67 | CCOc1ccc(C(=O)Nc2ccc(-c3nc4ccccc4[nH]3)cc2)cc1[N+](=O)[O-] | 39.4% (inactive)
68 | Cc1cc(C)c(NC(=O)/C(=C/c2ccccc2)c2ccccc2)c(C)c1 | 31.6% (inactive)
69 | CC(=O)N(C1=C(Cl)C(=O)c2ccccc2C1=O)C1CCCCC1 | 50.3% (active)
70 | CNc1nc(SCc2ccc(C)cc2)nc2c1CCCC2 | 98.4% (active)
71 | COc1ccc(Nc2ncccc2C(=O)NCc2ccccc2)cc1 | 67% (active)
72 | Cn1nc(NC(=O)C(C)(C)C)c2c(F)cccc21 | 23.4% (inactive)
73 | CCOC(=O)N1CCC(=NNS(=O)(=O)c2cccc([N+](=O)[O-])c2)CC1 | 31.6% (inactive)
74 | Cc1ccc2nc(Cl)c(C3CC(c4cccs4)=NN3C(=O)CCCC(=O)O)cc2c1 (stereo not drawn) | 30.2% (inactive)
75 | COc1cc(C=O)ccc1Oc1nnnn1-c1ccccc1 | 52.9% (active)
76 | CCCN(CCC)C(=O)Cn1c(=O)n(CCCCC(=O)NCc2ccco2)c(=O)c2ccccc21 | 49% (inactive)
77 | COc1ccc(C2SCC(=O)N2CCCN(C)C)cc1 (stereo not drawn) | 39.6% (inactive)
78 | COC(=O)C1(C(C[N+](=O)[O-])c2ccc(C)cc2)C(=O)NCC1c1ccco1 (stereo not drawn) | 49% (inactive)

Row | SMILES | inhibition
79 | O=C(Oc1cccc2cccnc12)c1ccc(N2C(=O)C3C4CCC(C4)C3C2=O)cc1 (stereo not drawn) | 31.9% (inactive)
80 | Cc1ccc(F)cc1NCC(=O)Nc1ccc(Br)cc1 | 41.2% (inactive)
81 | CC(NC(=O)c1ccc(F)cc1)C(=O)NC1=NCCS1 (stereo not drawn) | 38.4% (inactive)
82 | CCOC(=O)C(=O)C1=C(N2CCOCC2)/C(=C\c2ccc(F)cc2)CC1 | 36.2% (inactive)
83 | Cc1ccc2oc(-c3ccc(NC(=O)c4cccnc4)cc3)nc2c1 | 46.7% (inactive)
84 | COc1ccc(/C=C\c2onc(C)c2S(=O)(=O)N2CCC(C(=O)NCc3ccco3)CC2)cc1 | 42% (inactive)
85 | CC(CCc1ccccc1)NC(=O)c1cc2sccc2n1C (stereo not drawn) | 52% (active)
86 | O=C(Nc1ccc(Cl)cc1)C1=Cc2ccccc2OC1 | 65.8% (active)
87 | O=C1/C(=C\c2cccnc2)CN(Cc2ccccc2)C/C1=C\c1cccnc1 | 30.4% (inactive)
88 | COc1cc(NC(C)CCCN)c2ncccc2c1Oc1ccccc1 (stereo not drawn) | 29.6% (inactive)
89 | O=c1c(Br)c(N2CCCC2)cnn1-c1ccccc1 | 64.9% (active)
90 | O=C(COc1ccccc1Cl)NCCC1=CCCCC1 | 48.4% (inactive)
91 | CCOC(=O)C(=O)NNc1ccc(Cl)cc1 | 42.9% (inactive)
92 | O=C(O)CC(Cn1cnnn1)c1ccccc1 (stereo not drawn) | 29.3% (inactive)
93 | Cc1cc(NC(=O)/C=C/c2ccccc2Cl)no1 | 51.1% (active)
94 | COc1ccccc1NC1=C(N2CCCCC2)C(=O)c2ccccc2C1=O | 81.7% (active)
95 | CCC1(CC)Cc2ccccc2C(Nc2c(C)n(C)n(-c3ccccc3)c2=O)=N1 | 18.9% (inactive)
96 | O=C(CN1CCc2ccccc2C1)NCc1ccco1 | 36.3% (inactive)
97 | O=C1CSC(=S)N1c1ccc(O)cc1 | 98.2% (active)
98 | N#C/C(=C\c1ccc([N+](=O)[O-])o1)c1nc2ccccc2[nH]1 | 20.7% (inactive)
99 | CCn1nc(C)cc1Nc1ccccc1 | 32.9% (inactive)
100 | COc1ccccc1N1C(=O)C2CCC(c3ccccc3)CC2C1=O (stereo not drawn) | 27.9% (inactive)
101 | CCOC(=O)c1c(C)c(C(=O)NCCCOC(C)C)c(C)n1C | 26.7% (inactive)
102 | O=C(/C=C/Sc1ccccc1)c1ccc(Cl)cc1 | 44.6% (inactive)
103 | COc1cccc(OCc2ccc(C(=O)NCC3CCCO3)cc2)c1 (stereo not drawn) | 48.8% (inactive)
